Experimental findings from PubChem BioAssay (NCATS) are described below.

Results filed as inconclusive are left out. Entries that show only a call come without a potency. Activity calls are given as the source filed them. Calls follow the shape of the full dose curve.

This experiment deals with Nucleoprotein (Lymphocytic choriomeningitis virus (strain Armstrong)) (UniProt P09992). The experiment is described as follows: qHTS for Inhibitors of the Functional Ribonucleoprotein Complex (vRNP) of Lymphocytic Choriomeningitis Arenaviruses (LCMV): LCMV Primary Screen - GLuc reporter signal (AID 1347086). Also: nearly all actives have a fitted effect of over 70% in size. Conditions: LCMV minigenome vRNP cell assay, Gaussia luciferase reporter; series mostly up to 57.5 µM.
Sequence of Nucleoprotein (Lymphocytic choriomeningitis virus (strain Armstrong)) (P09992 whole entry, looked up): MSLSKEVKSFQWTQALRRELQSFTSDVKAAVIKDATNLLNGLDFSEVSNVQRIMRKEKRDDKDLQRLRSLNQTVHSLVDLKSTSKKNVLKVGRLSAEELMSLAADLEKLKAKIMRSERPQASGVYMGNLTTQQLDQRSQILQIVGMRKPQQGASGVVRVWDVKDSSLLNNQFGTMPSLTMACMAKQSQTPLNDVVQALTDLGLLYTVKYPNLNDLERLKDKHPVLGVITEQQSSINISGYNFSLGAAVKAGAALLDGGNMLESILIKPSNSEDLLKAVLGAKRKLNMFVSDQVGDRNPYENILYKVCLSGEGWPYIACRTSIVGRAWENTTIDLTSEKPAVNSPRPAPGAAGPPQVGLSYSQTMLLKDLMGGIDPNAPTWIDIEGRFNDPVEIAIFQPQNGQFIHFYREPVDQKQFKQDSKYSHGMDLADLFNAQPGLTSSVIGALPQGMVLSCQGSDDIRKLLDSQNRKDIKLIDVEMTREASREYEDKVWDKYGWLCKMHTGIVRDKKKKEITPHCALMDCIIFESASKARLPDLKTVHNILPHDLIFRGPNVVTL
For the compound `C[C@H]1[C@H]2CC[C@H]3[C@@H]4CC=C5C[C@@H](N(C)C)CC[C@]5(C)[C@H]4CC[C@]23CN1C`, the Potency entry is “inactive”.
The value for `C[C@]12CCC(=O)C=C1CC[C@@H]1[C@@H]2CC[C@@]2(C)[C@H]1CC[C@]2(O)C(=O)CO` was “inactive”.
Turning to `CCOC(=O)OCC/C(SC(=O)OCC)=C(\C)N(C=O)Cc1cnc(C)nc1N`, the Potency result is “inactive”.
For `C(=C\c1ccccc1)/CN1CCN(C(c2ccccc2)c2ccccc2)CC1`, the Potency result was “inactive”.
